SW480 rerep: DNA re-replication induction in SW480 cells. Potency, µM (top dose mostly 46.1 µM), inactives show at the top dose re-replication activation, actives largely listed as activators. AID 624297. SW480 DNA re-replication, Hoechst DNA content imaging, 48 h. actives 1.8% (n = 340,000); also: potency is read from the fitted curve at half-maximal effect; % of control where 0% means no effect; nearly all actives have a fitted effect of over 55% in size
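Cells (250 per well) received 23 nL compound or DMSO by pin tool and were kept 48 hr at 37 C, 5% CO2. Nuclei were then stained with Hoechst for 40 min and scanned for DNA content.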
IL1B secr inh: blocks inflammasome-driven IL-1 beta release; THP-1 LPS/ATP IL-1B secretion, AlphaLISA, 16 h; hits give low values; activity change, % at 57.5 µM; actives 4.7% (n = 360,000); AID 743279; in the data active = activity change below about -50%; inconclusive = mostly about -30% to -49%; also: % is scaled to controls: 0 for no effect and ±100 for the full control effect
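Secreted IL-1B measured by AlphaLISA bead assay after 16 h compound exposure of THP-1 cells; compounds (final up to 57.5 uM) added 1 h before LPS (250 ng/mL) and ATP (1.25 mM) stimulation; lower signal means less secretion.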
MCF10A rerep: DNA re-replication induction in MCF 10a cells; MCF 10A DNA re-replication, Hoechst nuclear intensity, 48 h; Potency, µM (highest dose often 46.1 µM), for the others: at the highest dose activity, positive = re-replication, usual class: activators; actives 2.9% (n = 350,000); AID 624296; also: potency is read from the fitted curve at half-maximal effect; % of control where 0% means no effect; nearly all actives have a fitted effect of over 50% in size
KB-3-1 tox: KB-3-1 parental cell cytotoxicity; Potency, µM (top dose mostly 46.1 µM), usual class: cytotoxic; actives 1.4% (n = 400,000); KB-3-1 viability, CellTiter-Glo ATP luminescence, 72 h; also: potency is read from the fitted curve at half-maximal effect; % is scaled to controls: 0 for no effect and ±100 for the full control effect; nearly all actives have a fitted effect of over 60% in size
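Parental KB-3-1 adenocarcinoma cells in phenol-red-free DMEM with 10% FBS were pin-treated with compounds at several concentrations, incubated 72 h at 37 °C, and viability read by CellTiter-Glo luminescence; concentration-effect curves were fitted after normalization.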
KB-V1 cytotox: KB-V1 MDR subline cytotoxicity | Potency, µM (highest dose often 46.1 µM), most hits filed as cytotoxic | AID 1347076 | KB-V1 MDR cells viability, CellTiter-Glo, 72 h | actives 3.4% (n = 400,000); also: potency is read from the fitted curve at half-maximal effect; % is scaled to controls: 0 for no effect and ±100 for the full control effect; nearly all actives have a fitted effect of over 60% in size
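Potencies derive from concentration-effect curves fitted to normalized luminescence (CellTiter-Glo) of KB-V1 cells treated for 72 h at 37 degrees C in phenol-red-free DMEM containing 10% FBS.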
* = called active by the depositor; i = inactive; ? = inconclusive; / = no result given; [ ] = dose if it differs, or a comment. Rows were chosen to be rich in hits. Some 9.9% of all compounds tested hit in one or more screens of this group. Unless noted, calls follow the shape of the dose curve; as a rule, active = well fitted curve in the direction sought with a large enough effect; inconclusive = small, poorly fitted or top-dose-only effect, or another doubt; inactive = no such curve, though single readings can be large; an effect the other way counts as inactive or inconclusive.

SMILES	SW480 rerep	IL1B secr inh	MCF10A rerep	KB-3-1 tox	KB-V1 cytotox
CN(C)c1nc2c(N)ncnc2n1[C@H]1O[C@@H](CO)[C@H](O)[C@@H]1O	-6%	34	4%	i	i
COc1ccc(Cc2nc3ccc(C(=O)N(C)C(C)c4ccon4)cc3o2)cc1 (centres undefined)	-4%	24	1%	i	?
NC(=O)C12CCCC(Br)(CCC1)C2	-8%	-63*	-1%	i	i
COc1ccccc1Nc1nnc(SCc2cc(=O)n3cc(C)ccc3n2)s1	-6%	-7	?	i	i
O=C(CSc1nc2ccccc2s1)NNC(=O)Nc1ccc(Cl)c(Cl)c1	15%	11	?	i	i
CCOc1ccc(CCN2C(=O)C(=O)N([C@@H](Cc3ccccc3)CN3CCC[C@H]3CN3C(=O)C(=O)NC[C@@H]3Cc3ccccc3)C[C@@H]2Cc2ccccc2)cc1	/	?	/	?	i
CCC1([N+](=O)[O-])COC(C=Cc2ccccc2)OC1 (centres undefined)	-3%	-19	-11%	i	i
Cc1csc2c(N3CCN(C(=O)Nc4ccc(OC(F)(F)F)cc4)CC3)ncnc12	-8%	-70*	?	i	i
Cc1ccccc1NS(=O)(=O)c1cc(C(=O)Nc2ccccc2-c2ccccc2)ccc1Cl	25%	-14	?	i	i
OCC1OC(n2cnc3c(NO)ncnc32)C(O)C1O (centres undefined)	/	/	/	?	i
S=C(Nc1ccccc1Oc1ccccc1)Nc1cccc(Cl)c1Cl	-41%	0	?	23µM*	21µM*
CCCOc1ccc(NC(=O)CC2C(=O)N(CC)C(=S)N2Cc2cccs2)cc1 (centres undefined)	17%	-4	8%	?	15µM*
CCCCCCOc1ccc(OC(=O)c2ccncc2)cc1	?	12	23µM*	i	i
Nc1c(-c2cccc(Cl)c2)cnc2c(-c3ccccc3)cnn12	?	-8	5%	i	i
Cc1cccc(N2CCN(C(=O)c3ccncc3)CC2)c1C	12µM*	60	?	10µM*	5.8µM*
O=C(ONC1=NCCCCC1)c1cccc([N+](=O)[O-])c1	1%	-5	-1%	?	i
Cc1ccc(C(C)C)c(OCCCNCc2cccnc2)c1	9%	-6	-2%	?	i
Cn1nc(-c2ccccc2)c2ncc(C(F)(F)F)cc21	3%	28	25%	i	i
Cc1cc(C)n(-c2ccc(C(=O)Nc3ccc(S(=O)(=O)NCc4ccco4)cc3)cc2)n1	13%	-54*	17%	?	i
Cc1ccc(CN2C(=O)N/C(=C\c3ccc(-c4ccc(C(=O)O)cc4C)o3)C2=O)cc1	7.3µM*	-14	?	i	i
COc1ccc(-n2c(C)cc(C(=O)COc3ccc(C)nc3[N+](=O)[O-])c2C)cc1	?	13	21µM*	?	?
CCCCN1C[C@H](COC(=O)CCC)Oc2cccc(F)c2S1(=O)=O	-1%	16	1%	i	i
Cc1c(C(=O)N2CCC(c3nc4ccccc4s3)CC2)oc2ccc(Cl)cc12	/	/	/	i	i
CN1OC[C@@H]2CN(Cc3ccccc3)[C@H](c3cccc(N4CCOCC4)c3)C[C@@H]21	-26%[9.22 µM]	-17	?	i	i
CCCn1c2ccccc2c2cnn(CC(=O)NCc3cc(OC)ccc3OC)c(=O)c21	/	/	/	i	i
SMILES	SW480 rerep	IL1B secr inh	MCF10A rerep	KB-3-1 tox	KB-V1 cytotox
CC=Cc1cc(OC)c2c(c1)C(C)C(c1ccc(O)c(OC)c1)O2 (centres undefined)	15%	-65*	?	i	i
O=c1cc(-c2ccccc2[N+](=O)[O-])oc2ccccc12	?	43	5.2µM*	i	15µM*
O=c1c(-c2cc3ccccc3o2)[n+]([O-])c2ccccc2n1OCc1ccccn1	2%	0	?	i	3.7µM*
Cc1ccc(C(=O)Nc2ccc(S(=O)(=O)NCc3ccco3)cc2)cc1	-15%	10	6%	i	?
CC(=O)Oc1ccc(C(=O)Nc2cccc(C(=O)c3ccc(C)c(C)c3)c2)cc1	-6%	-6	?	16µM*	9.2µM*
COc1ccc(-n2nnnc2-c2cccc(OC)c2)cc1	3.3µM*	102	4.1µM*	1µM*	1.2µM*
COCCN(C(=O)c1ccco1)c1nnc(-c2ccc(F)cc2)s1	?	-9	?	i	i
O=C(NCCc1nc(-c2ccccc2)cs1)c1ccc(Br)cc1	6%	-77*	?	i	i
CCOC(=O)c1c(NC(=O)C2CCCO2)sc2c1CCC2 (centres undefined)	2%	-10	?	i	i
CC(=O)Nc1c(I)cc(I)c(C(=O)O)c1I	-8%	/	2%	/	/
CC12CC(O)C3C(CCC4=CC(=O)CCC43C)C1CCC2=CCO (centres undefined)	-3%	6	14%	?	18µM*
COc1cc(/C=N/NC(=O)c2ccc3nc[nH]c3c2)cc(OC)c1OC	12%	-67*	0%	i	i
CC(NC(=O)C1CCN(C(=O)c2ccc(F)cc2)CC1)c1ccc(-n2ccnc2)cc1 (centres undefined)	-14%	-7	8%	i	?
O=S(=O)(Nc1c(S(=O)(=O)c2ccccc2)c2nc3ccccc3nc2n1C1CCCCC1)c1ccccc1	14%	-69*	2.9µM*	i	i
O=C(C1CCCN(c2ncnc3c2nc2n3CCCCC2)C1)N1CCN(c2cccc(Cl)c2)CC1 (centres undefined)	-33%	?	?	?	23µM*
CCCc1ccc(OC(=O)c2ccc(O)cc2Cl)cc1	8%	-84*	?	i	i
NC1=NC(=O)/C(=C/c2ccc(Cl)cc2Cl)S1	4%	0	?	i	i
CCc1ccc(C2=C(C)C(N3CCC(C(=O)NCc4ccc(C)o4)CC3)=NS2(=O)=O)cc1	/	/	/	i	i
Cc1cccc2cc(CN(CC3CCCO3)C(=S)Nc3ccccc3)c(=O)[nH]c12 (centres undefined)	16%	-30	?	i	3.7µM*
CCc1ccc(/C=N/NC(=O)c2cc(-c3cccc([N+](=O)[O-])c3)n[nH]2)cc1	23µM*	16	5.2µM*	?	?
Cc1onc(-c2c(F)cccc2Cl)c1C(=O)Nc1cc2cc([N+](=O)[O-])ccc2oc1=O	/	0	/	i	i
Cc1[nH]n(-c2nc(-c3cccc([N+](=O)[O-])c3)cs2)c(=O)c1C	-3%	4	14%	i	16µM*
COc1ccc2c(C)cc3n[nH]c(=S)n3c2c1	-30%	31	-5%	i	i

Assay outcomes from PubChem.
